Only some compounds are listed: those with a hit (about 4.6% of all), similar ones and a draw of the others.
USP2a inhib: USP2a (human) protease inhibition; O75604; USP2a enzymatic assay, qHTS inhibition; Potency, µM (doses to about 38.3 µM), for inactives: at the highest dose activity change, negative = inhibition, hits mostly inhibitors; 60,000 compounds, 0.1% hits; AID 927; further: nearly all actives have a fitted effect of over 60% in size
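Inhibition is measured in a cell-free coupled assay with 20 nM USP2 core, 20 nM Ub-PLA2 and 20 uM NBD C6-HPC, 2.5 h incubation. Activity normalized to NEM control.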
GBA mod: alters purified human glucocerebrosidase activity | purified enzyme, resorufin glucoside fluorescence (screen aimed at inhibitors), 20 min | Potency, µM | 48,000 compounds, 1.1% hits | AID 360; in the data active means potency below about 15 µM; inconclusive means mostly about 16 µM to 33 µM;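 further: the screen sought inhibitors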
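Compounds titrated against 0.2 nM normal enzyme, 30 uM resorufin beta-D-glucopyranoside substrate, citrate/phosphate buffer with taurocholate and tween-20, pH 5.9. Reaction ran 20 min at room temperature; fluorescence (Ex 548/Em 600) gave AC50.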
Bst PK mod: pyruvate kinase (B. stearothermophilus) modulation. 51,000 compounds, 1.2% hits. AID 361. purified pyruvate kinase, luminescence ATP production; ribose 5-phosphate activator present at AC10. Potency, µM; in the data active means potency below about 11 µM; inconclusive means mostly about 12 µM to 25 µM;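 the screen sought inhibitors and activators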;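 further: scaled between full activation by ribose 5 phosphate and full inhibition by luteolin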
Hsp90 Hop PPI: changes Hsp90-Hop TPR2A binding signal, up or down. 71,000 compounds, 0.44% hits. Potency, µM (doses to about 57 µM), inactives show top-dose activity change, negative = inhibition. AlphaScreen TPR2A-His6 binding biotin-Hsp90 C-terminal peptide; active means well fitted curve in either direction with a large enough effect; inconclusive means small, poorly fitted or top-dose-only effect, or another doubt; further: on the % scale 0 is the no-effect control and ±100 the full control effect
Tau fil binding: tau filament binding | 71,000 compounds, 2% hits | recombinant tau filaments, thioflavin S fluorescence, 15 h; filaments grown with octadecylsulfate alongside compound | P10636 | Potency, µM (series often up to 57.1 µM), for inactives: at the top dose activity change, negative = inhibition;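 further: on the % scale 0 is the no-effect control and ±100 the full control effect; actives lower thioflavin S fluorescence by blocking filaments or displacing dye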
Target sequence (P10636 whole entry, looked up): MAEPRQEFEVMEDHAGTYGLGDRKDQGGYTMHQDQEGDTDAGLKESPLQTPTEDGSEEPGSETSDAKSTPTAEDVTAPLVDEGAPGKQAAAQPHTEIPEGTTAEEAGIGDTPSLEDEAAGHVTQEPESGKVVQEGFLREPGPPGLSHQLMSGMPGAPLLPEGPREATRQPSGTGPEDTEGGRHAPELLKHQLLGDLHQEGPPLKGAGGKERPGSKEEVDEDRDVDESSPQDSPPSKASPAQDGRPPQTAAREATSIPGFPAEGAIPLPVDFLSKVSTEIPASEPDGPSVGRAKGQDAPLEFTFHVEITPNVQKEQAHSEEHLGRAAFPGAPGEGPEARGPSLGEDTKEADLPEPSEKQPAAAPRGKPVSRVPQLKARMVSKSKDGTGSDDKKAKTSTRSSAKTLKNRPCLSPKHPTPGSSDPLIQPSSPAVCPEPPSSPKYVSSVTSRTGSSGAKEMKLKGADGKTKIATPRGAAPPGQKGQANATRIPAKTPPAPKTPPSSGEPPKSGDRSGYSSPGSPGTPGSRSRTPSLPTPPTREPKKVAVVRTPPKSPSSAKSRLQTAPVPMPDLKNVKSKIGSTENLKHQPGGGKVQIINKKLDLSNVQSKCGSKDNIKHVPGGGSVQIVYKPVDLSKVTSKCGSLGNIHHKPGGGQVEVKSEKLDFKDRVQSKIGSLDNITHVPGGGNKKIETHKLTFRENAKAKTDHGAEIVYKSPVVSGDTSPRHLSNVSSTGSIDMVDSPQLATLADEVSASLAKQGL
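Read-out: ThS fluorescence, 450 nm excitation/510 nm emission; lower signal marks blocked filament formation or displaced dye. Tau at 1 uM with 30 uM ODS, 10 uM ThS, 5 mM DTT, 100 mM NaCl, 10 mM HEPES pH 7.4; 15 h, 37 C.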
15-hLO inh: inhibitors of human 15-lipoxygenase (ALOX15); 74,000 compounds, 1.4% hits; P16050; purified 15hLO-1, xylenol orange hydroperoxide absorbance; Potency, µM (highest dose often 57.1 µM), for inactives: top-dose activity change, negative = inhibition, hits mostly inhibitors; AID 887; further: on the % scale 0 is the no-effect control and ±100 the full control effect; nearly all actives have a fitted effect of over 55% in size
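Quantitative HTS in 25 mM Hepes pH 7.5 containing 0.01% Triton X-100: human 15hLO-1 at 40 nM, arachidonic acid at 50 uM, 6 min turnover. Product quantified via ferrous oxidation/xylenol orange, 573:405 nm absorbance ratio.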
* = called active by the depositor; i = inactive; ? = inconclusive; / = no result shown; ! = not active in a repeat; [ ] = dose if it differs, or a comment. Unless noted, the call rests on the fitted dose curve; in most records, active means well fitted curve in the direction sought with a large enough effect; inconclusive means small, poorly fitted or top-dose-only effect, or another doubt; inactive means no such curve, though single readings can be large; an effect the other way counts as inactive or inconclusive. Potency means the concentration at half of the fitted maximal effect.

SMILES | USP2a inhib | GBA mod | Bst PK mod | Hsp90 Hop PPI | Tau fil binding | 15-hLO inh
CC(=O)c1cc2ccccc2oc1=O | -9.4%[17.1 µM] | / | / | -0.2%[26 µM] | 0.1%[25.6 µM] | 0.1%[25.6 µM]
O=S(=O)(Nc1ccc2c(c1)OCCO2)c1cccc2cccnc12 | 5.7% | >76.9 | 3.27* | 1.2% | -3.9% | -11.0%
Cn1c(=O)c(-c2cc(F)cc(F)c2)nc2cnc(N3CCNCC3)nc21 | 41.3% | / | / | 1.9% | 5.01µM* | 2.0%
COc1ccc(C(=O)N2CCC3(CCCN(C)C3)CC2)cc1 | -2.5% | / | / | -3.4% | -1.3% | 5.7%
O=C(c1cccc(F)c1)N1CCC2(CC1)CN(c1cccc(-c3ccccc3)c1)C2 | 82.9% | / | / | ? | -12.5% | -8.6%
CCOc1ccc2[nH]c(=O)c(CN(Cc3nnnn3Cc3ccco3)C3CCCCC3)cc2c1 | / | / | >57 | -14.1% | -2.4% | 3.16µM*
CCOC(=O)C1=C(c2ccccc2)N(C)C(=O)NC1c1ccc(O)c(OC)c1 (stereo unspecified) | 8.9% | >76.9 | >57 | -2.5% | 17.1% | -1.0%
CN1CCc2c(sc3c2C(=O)NC(c2ccc4c(c2)OCO4)N3)C1 (stereo unspecified) | -1.6% | >76.9 | i | -2.7% | i | ?
Cc1cc(N)c2ccccc2[n+]1CCCCCCCCCCCCCC[n+]1c(C)cc(N)c2ccccc21 | 15.8µM* | / | / | ? | i | ?
COc1ccc2nc3oc(C(=O)N4CCN(c5cccc(C(F)(F)F)c5)CC4)cc3cc2c1 | 18.9% | >76.9 | >57 | -4.5% | 15.9% | -12.3%
O=C(O)c1ccc(S(=O)(=O)N=Nc2c(O)[nH]c3ccccc23)cc1 | / | / | / | -3.6%[11 µM] | -1.1%[11.4 µM] | 1.2%[11.4 µM]
CCN(CC)c1ccc(NC(=O)c2cncc(Br)c2)cc1 | 9.3% | ? | >57 | -28.8% | 20µM* | -7.8%
CCOC(=O)c1nn(-c2ccccc2)c(C(=O)OCC)c1N | 10.1% | >76.9 | >57 | 3.2% | 4.8% | 0.9%
Cc1ccc(Nc2nc(CSc3nnnn3C)cs2)cc1 | 12.7% | >76.9 | ? | -6.5% | 15.8µM* | -13.1%
Cc1nc2ccc(NC(=O)c3ccc(S(=O)(=O)N4CCOCC4)cc3)cc2s1 | 8.4% | / | / | -1.9% | 86.9% | 2.7%
COc1ccc(N2CCN(C(=O)c3ccc(C)c(Cl)c3)CC2)cc1 | 2.3% | >76.9 | 6.38* | -7.4% | ? | -3.5%
CCN1C(=O)c2cccc3c(NS(=O)(=O)c4ccc(NC(C)=O)cc4)ccc1c23 | 4.6% | >76.9 | >57 | 5.2% | -27.1% | -13.3%
O=C(/C=C/c1ccc(O)cc1)c1ccc(O)cc1O | -9.3% | / | / | / | / | -9.6%[11.4 µM]
COc1cc(NC(=O)NCCN2CCN(c3ccc(Cl)cc3)CC2)ccc1C | 8.7% | >76.9 | >57 | -17.8% | 12.6µM* | ?
CCOC(=O)c1cnn(-c2ncnc3sc(CC)cc23)c1N | 2.9% | / | / | 2.0% | 174.0% | 1.5%
NC(N)=NCCCCN=C(N)N | -7.5% | / | / | ? | 31.6µM*! | ?
COc1ccc2oc(C(=O)c3ccccc3)c(NC(=O)CN3CCN(C)CC3)c2c1 | 54.9% | / | i | -5.2% | 3.98µM* | -3.9%
CCCCN1CCc2c([nH]c3c(C)cccc23)C1=O | -9.9% | 9.79* | >57 | -3.2% | 14.7% | ?
COc1ccc(C2=Nn3c(nnc3-c3ccccn3)SC2)cc1OC | / | / | >25.6 | / | / | /
Cc1cc(C)nc(N2CCC(C(=O)O)CC2)n1 | ? | >76.9 | >57 | -2.5% | 5.9% | 8.0%
SMILES | USP2a inhib | GBA mod | Bst PK mod | Hsp90 Hop PPI | Tau fil binding | 15-hLO inh
N#Cc1c(N)c(C(=O)c2ccc(Br)cc2)n2c1CCC2 | 4.5% | / | / | -4.0% | 81.9% | -1.5%
CN1CCN(CC(O)COc2ccc(OCC(O)CN3CCN(C)CC3)cc2)CC1 (stereo unspecified) | -1.1% | >76.9 | >57 | -1.8% | 4.4% | 4.9%
Cc1cc(-c2csc(NC(=O)c3ccc(=O)n(C)n3)n2)c(C)n1CC1CCCO1 (stereo unspecified) | 21.3% | / | 9.1* | -8.8% | 7.94µM* | ?
COc1ccc(/C=C/C(=O)c2ccc(O)cc2O)cc1 | 6.3% | / | / | / | / | 20µM*
COc1ccc(C2c3c(oc4ccccc4c3=O)C(=O)N2c2ccccn2)cc1OC (stereo unspecified) | / | / | / | -4.3% | -7.4% | 10.8%
COc1ccc(OCCn2c(=N)n(CCO)c3ccccc32)cc1 | 3.4% | 4.33* | >57 | 0.7% | 5.2% | 2.6%
N#Cc1ccsc1NC(=O)CSc1ncnc2ccccc12 | 27.0% | >76.9 | >57 | -6.7% | 20µM* | -3.0%
Cc1nc2cnc(N(C)C)nc2n(Cc2cccs2)c1=O | 36.6% | / | / | 7.2% | -7.1% | -4.1%
CCOC(=O)c1cnc(-n2nc(C)cc2C)nc1Nc1ccc2c(c1)OCO2 | -11.8% | >76.9 | >57 | -3.1% | 5.7% | 85.2%
COc1ccc(NC(=O)c2[nH]c(C)c(C(C)=O)c2C)cc1Cl | 25.4% | >76.9 | >57 | -5.8% | 42.8% | 31.6µM*
Nc1c(S(=O)(=O)O)cc(Nc2ccc(Nc3nc(Cl)nc(Nc4ccc(S(=O)(=O)O)cc4)n3)c(S(=O)(=O)O)c2)c2c1C(=O)c1ccccc1C2=O | 7.94µM* | / | / | ? | -19.7% | ?
OCCN[C@@H]1c2cc(Cl)ccc2-c2c(Cl)cc(Cl)cc21 | / | / | / | -13.5%[11 µM] | 1.3%[11.4 µM] | -11.7%[11.4 µM]
O=C(Nc1ccc2nc(-c3ccco3)c(-c3ccco3)nc2c1)N1CCCCCC1 | -3.2% | / | >57 | ? | 1.26µM* | 5.01µM*
CCOc1ccc(C2C=C(c3ccccc3)Nc3nnnn32)cc1 (stereo unspecified) | 2.8% | 3.74* | >57 | 16.3% | 298.4% | -15.3%
COc1ccc(OC)c(N2Cc3cc(C)c(C)cc3C2)c1 | 17.2% | >76.9 | >57 | ? | 15.8µM* | -16.0%
CCCc1ccc(Oc2cn[nH]c2-c2ccc(O)c(C)c2O)cc1 | ? | >76.9 | >57 | -7.3% | 12.0% | ?
O=C(Nc1nccs1)C1CCCN1S(=O)(=O)c1ccc(Cl)cc1 (stereo unspecified) | -7.0% | >76.9 | 10.4* | -0.6% | 1.9% | 5.3%
N#CC1=C(N)C(C#N)(C#N)C2(C(=O)Nc3ccccc32)C2CCCC=C12 (stereo unspecified) | -3.8% | / | / | -2.6% | 50.4% | -7.3%
Cc1ccc(-n2c(SCC(=O)NCC3CCCO3)nc3n[nH]c(C)c3c2=N)cc1Cl (stereo unspecified) | 68.2% | 14.2* | >57 | -1.4% | 25.9% | -8.1%
O=C(c1cccc(F)c1)N1CCC2(CC1)CCN(c1cccc(-c3ccccc3)c1)CC2 | 90.5% | / | / | -26.9% | 25.1µM* | -9.2%
Cc1c(C(=O)NCCC2=CCCCC2)oc2ccc(S(=O)(=O)N3CCOCC3)cc12 | 56.4% | >76.9 | >57 | 0.8% | 0.7% | 15.8µM*
C=CCn1c(-c2cccs2)nc2ccccc21 | -7.6% | >76.9 | >57 | -0.4% | 2.8% | -0.4%

Screening data as filed in PubChem.
